Hit rate of the full screen: of about 360,000 compounds, about 11,000 (3.1%) were called active. Shown is part of a subset that was picked to be rich in actives. A number with no mark means an inactive call. Cut-off read from the data, not from the text of the source: active = activity change below about -30%; inactive = the rest.
% is set by controls: 0 for no effect and ±100 for the full control effect.

The target of the test is D(1A) dopamine receptor (Homo sapiens) (UniProt P21728). The test can be described thus: Antagonist of Human D 1 Dopamine Receptor: qHTS. The settings on record: HEK293 TREx D1 cells, calcium flux, dopamine EC80; at 10 µM; stronger effect = lower value. Put shortly: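 Calcium flux readout: force-coupled, inducible Hek293 Trex D1 line, cells induced overnight at 30 C with tetracycline, dye-loaded 30–90 min at RT. Antagonism scored against EC80 dopamine challenge given 180 s after compound.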
D(1A) dopamine receptor (Homo sapiens), sequence (P21728 whole entry, looked up): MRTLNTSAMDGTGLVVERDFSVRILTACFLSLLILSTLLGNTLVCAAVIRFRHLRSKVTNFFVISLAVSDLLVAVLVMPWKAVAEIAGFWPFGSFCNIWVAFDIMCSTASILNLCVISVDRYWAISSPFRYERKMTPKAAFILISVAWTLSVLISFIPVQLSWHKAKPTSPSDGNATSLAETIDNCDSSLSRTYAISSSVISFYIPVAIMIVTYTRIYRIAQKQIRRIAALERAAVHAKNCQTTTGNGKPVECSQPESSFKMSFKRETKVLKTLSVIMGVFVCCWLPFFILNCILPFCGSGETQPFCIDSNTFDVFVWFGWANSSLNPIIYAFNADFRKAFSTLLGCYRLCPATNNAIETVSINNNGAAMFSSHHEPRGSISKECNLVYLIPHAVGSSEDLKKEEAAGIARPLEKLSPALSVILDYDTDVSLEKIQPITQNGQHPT
A general note: In qHTS, concentration-response curves come from the screen itself.
Regarding `Cc1ccc(-c2nnc(Nc3ccc(OCC(N)=O)cc3)c3ccccc23)cc1S(=O)(=O)NCC1CCCO1` (stereo not drawn), the activity change, negative = inhibition is -11.9%.

Turning to `COC(=O)c1ccccc1NC(=O)c1ccc2c(=O)n3c(nc2c1)CCCCC3`, the activity change, negative = inhibition is 5.25%. On to `COc1ccc(CN2CCCC(N3CCc4ccccc4C3)C2)c(O)c1` (stereo not drawn), for which the activity change, negative = inhibition is -0.568%.

For the compound `CCC(=O)N1CCc2cc(Br)cc(S(=O)(=O)NCc3ccc(Cl)cc3)c21`, the activity change, negative = inhibition is 4.98%.

Consider `CCOCCc1nn2c(=O)cc(COC(=O)CNC(=O)c3ccc(C(C)(C)C)cc3)nc2s1`, for which the activity change, negative = inhibition is -0.812%. Then `CC1CCN(C(=O)Cn2c(=O)n(-c3ccc(Cl)cc3)c(=O)c3c4c(sc32)CCC4)CC1`, with -0.901%; and `Cc1ccc(S(=O)(=O)NC(N)=NCCC[C@@H](NC(=O)CNC(=O)c2ccccc2)C(=O)Nc2cc(C(F)(F)F)ccc2Cl)cc1`, with 4.94%. As for `COc1ccc(CN2CCCC(C(=O)c3ccc(Cl)cc3)C2)cc1Cn1cncn1` (stereo not drawn), the activity change, negative = inhibition was -13.5%. Then `S=C(Nc1ccc(Br)cc1Cl)NC1CCN(Cc2ccccc2)CC1`, with -18.2%; and `Clc1cccc(-n2ncc3c(NCCc4ccccc4)ncnc32)c1`, with -27.8%; and `Cc1ccc2c(=O)c(C(=O)c3ccc(Cl)cc3)cn(CC(=O)NC3CCCCC3)c2n1`, with -2.17%.

Take `COc1cccc(NC(C)=[N+](C)CCNS(=O)(=O)c2ccc(Cl)cc2)c1`: the activity change, negative = inhibition was -6.9%. The value for `Cc1ccc(CNS(=O)(=O)c2ccc(C(=O)N(C)C)s2)cc1` was 5.34%.

On to `COc1ccccc1NC(=O)CSc1oc(-c2ccco2)nc1S(=O)(=O)c1ccc(Br)cc1`, for which the activity change, negative = inhibition was -50.6% (active). Then `CCOC(=O)c1cc(-c2ccc(OC)c(S(=O)(=O)Nc3ccc(OC)cc3OC)c2)on1`, with -13.6%. Turning to `Cc1ccccc1NC(=O)Cc1nc(COC(=O)c2ccc(C(F)(F)F)cc2)cs1`, the activity change, negative = inhibition is -34.6% (active). The value for `CCCCC(=O)OC1=CN(Cc2ccccc2)S(=O)(=O)c2ccccc21` was -18.6%; that for `Cc1cccc(S(=O)(=O)c2cn(Cc3ccccc3)c3cc(N4CCOCC4)c(F)cc3c2=O)c1` was 0.0166%.

In the case of `COc1ccc(NC(=O)CCC(=O)Nc2cc(OC)c(NC(=O)c3ccco3)cc2OC)c(OC)c1`, the activity change, negative = inhibition was -3.66%. The value for `CC1CCN(c2nc3ccc(C(=O)N4CCN(c5ccccc5)CC4)cc3s2)CC1` was 4.36%. With `S=C(NCc1cccs1)Nc1ccc(Cl)cc1`, the activity change, negative = inhibition is -26.2%. Then `Cc1cc(Nc2ccccc2)n(C(=O)c2ccc(N)cc2)n1`, with -35.8% (active); and `CCCCS(=O)(=O)c1oc(-c2cccs2)nc1S(=O)(=O)c1ccccc1`, with 11.6%. The value for `O=C(CCC1CCCC1)N=C1SC2CS(=O)(=O)CC2N1Cc1ccccc1` (stereo not drawn) was -43% (active). Then `Cc1nn(CC(=O)O)c(=O)c2cc3cc(F)ccc3n12`, with 16.8%.

For the compound `Cc1nc2nc(SCC(=O)NC3CCC(C)CC3)nn2c(C)c1Cc1ccccc1Cl` (stereo not drawn), the activity change, negative = inhibition is -18.6%. Then `COc1ccccc1CNc1nc2ccc(Cl)cc2n2cnnc12`, with 31.1%; and `CCCS(=O)(=O)c1ncc(Cl)c(C(=O)Nc2scc(-c3ccccc3)c2C(=O)OCC)n1`, with -10.7%. Then `CCC(Cc1ccccc1)NS(=O)(=O)c1ccc2c(c1)NC(=O)CS2` (stereo not drawn), with -0.0752%. Then `Cn1c(C(=O)Nc2cccc(C(F)(F)F)c2)cc2c(=O)n3ccccc3nc21`, with -9.44%.

As to `O=C(NCCCN1CCOCC1)c1ccccc1NS(=O)(=O)c1ccc(F)cc1`, the activity change, negative = inhibition was -51.4% (active). The value for `O=C(Cc1ccc(Cl)cc1)Nc1ccc2nn(-c3ccc(Cl)cc3)nc2c1` was -2.04%; that for `COc1ccc(S(=O)(=O)N2CCN(C)CC2)c(C)c1` was -0.84%; that for `O=C(c1ccc2c(c1)N(Cc1ccccc1)C(=O)c1ccccc1S2(=O)=O)N1CCCC1` was 1.23%. Take `CC1CN(CCCOc2ccccc2-c2ccccc2)CC(C)O1` (stereo not drawn): the activity change, negative = inhibition was 13.9%. Consider `COC(=O)C1=CN(C)C=C(C(=O)OC)C1c1ccc(Cl)cc1Cl`, for which the activity change, negative = inhibition was -50.3% (active). With `CCOc1ccccc1CNC(=O)C1CCCN(S(=O)(=O)c2ccc3c(ccn3C)c2)C1` (stereo not drawn), the activity change, negative = inhibition was -27.8%. On to `CCCOc1ccc(C2c3c(-c4ccccc4O)n[nH]c3C(=O)N2Cc2cccnc2)cc1` (stereo not drawn), for which the activity change, negative = inhibition was 27.7%. The value for `CCNC(=O)N1CCNC(=O)C1CC(=O)Nc1ccc(C(=O)OCC)cc1` (stereo not drawn) was 11.7%.

As to `COc1ccc(O)c(C(=O)c2cnc3onc(C(C)C)c3c2)c1`, the activity change, negative = inhibition was -33.3% (active). On to `O=C(CN1c2ccccc2S(=O)(=O)c2ccccc21)Nc1cccc(C(F)(F)F)c1`, for which the activity change, negative = inhibition is -3.23%. Take `CCc1ccc(NC(=O)CCS(=O)(=O)c2cc3c(cc2Cl)NC(=O)CO3)cc1`: the activity change, negative = inhibition is -16.7%.

With `COc1cccc(-c2ccc(SCC(=O)N3CCN(c4ccccc4)CC3)nn2)c1`, the activity change, negative = inhibition was 3.13%. The value for `CCCn1c2ccccc2c2cnn(CC(=O)N3CCCC(C(=O)OCC)C3)c(=O)c21` (stereo not drawn) was 13.4%; that for `Cc1ccc(S(=O)(=O)NCc2nc3nc(C)cc(C)n3n2)cc1` was -1.58%; that for `Cc1ccc(NC(=O)Nc2sc3nc4n(c(=O)c3c2C)CCC(C)CC4)c(Cl)c1` (stereo not drawn) was 10.9%. Then `CCOc1cc(C(=S)N2CCOCC2)ccc1O`, with -0.874%; and `Fc1ccc(CNc2nc3ccccc3n3nnnc23)cc1`, with -50.2% (active).

In the case of `Cc1nc2c(-c3ccc(F)cc3)c(C)nn2c(C)c1CCC(=O)NCc1ccco1`, the activity change, negative = inhibition was -61.2% (active). In the case of `CCN(CC)C(=O)CCC(=O)Nc1ccc(C(=O)OC)cc1`, the activity change, negative = inhibition is -2.84%.

With `COc1ccc(-c2c(C)c3ccc(O)c(CN4CCCC4)c3oc2=O)cc1OC`, the activity change, negative = inhibition was 3.24%. Then `COc1ccc(CNC(=O)COC(=O)c2c(C)nn(-c3ccccc3)c2C)cc1OC`, with -26%; and `Cc1ccc(CSc2nc3ccsc3c(=O)n2CCC(C)C)cc1`, with 13.8%. Regarding `CC(=O)N1CCc2cc(Br)cc(S(=O)(=O)CCC(=O)NCCc3ccc(Cl)cc3)c21`, the activity change, negative = inhibition was -8.71%. Then `CCOc1ccccc1C(=O)NC1(C(F)(F)F)NC(=O)N(CCc2ccc(OC)c(OC)c2)C1=O` (stereo not drawn), with 12%.

For `O=C(Nc1cccc2cccnc12)C(F)(F)F`, the activity change, negative = inhibition was 5.04%. Then `Cc1ccc(C(=O)OCC(=O)NCc2cc(C)c(O)c(C)c2)cc1S(=O)(=O)N1CCCCC1`, with -93.9% (active).

`CCOC(=O)C1=C(CSc2nccn2C)NC(=O)NC1c1ccc(OC)cc1` (stereo not drawn): the activity change, negative = inhibition is -35% (active). Then `CCOC(=O)N1CCC(Nc2c(NCCN3CCN(c4cccc(Cl)c4)CC3)c(=O)c2=O)CC1`, with -24%; and `O=C(COc1ccc(Cl)cc1)Nc1ccccc1OCc1cc(=O)n2ccccc2n1`, with 0.395%; and `CCCS(=O)(=O)N1CCCC(C(=O)NCc2ccco2)C1` (stereo not drawn), with 6.64%. For the compound `O=C1CCCN1C(=O)COc1ccc([N+](=O)[O-])cc1`, the activity change, negative = inhibition was -83.3% (active).

As to `Cn1nc(-c2ccccc2)c(CSc2cccc(Cl)c2)c1Cl`, the activity change, negative = inhibition was 2.15%. Turning to `Fc1cccc(-n2ncc3c2ncn2nc(-c4ccccc4Cl)nc32)c1`, the activity change, negative = inhibition is -8.03%. The value for `CCOC(=O)c1scc(-c2ccc(C)cc2)c1S(=O)(=O)Nc1cc(C)ccc1C` was -6.21%.

Regarding `Cc1ccc(/C=C(\C#N)C(=O)Nc2cc(C)ccc2C)cc1`, the activity change, negative = inhibition is 2.52%.

Regarding `Cc1ccc(NC(=O)C(Cc2ccccc2)NS(=O)(=O)c2ccc3c(c2)oc(=O)n3C)cc1C` (stereo not drawn), the activity change, negative = inhibition is -42.8% (active).

`Cc1ccc(Nc2c(-c3ccc(N(C)C)cc3)nc3nc[nH]n23)cc1`: the activity change, negative = inhibition is 1.41%.

In the case of `CCOc1ccc(N(CC(=O)NCCOc2ccccc2OC)S(=O)(=O)c2ccccc2)cc1`, the activity change, negative = inhibition was -9.44%. On to `Cc1ccc(C(=O)N/C(=C/c2cccs2)C(=O)N2CCCCC2)cc1`, for which the activity change, negative = inhibition was -1.28%. As to `O=C(O)c1ccc(Nc2nc(-c3ccccc3)c3cc(Br)ccc3n2)cc1`, the activity change, negative = inhibition was -12.9%. With `COC(=O)c1ccc(NC(=O)Nc2ccc(C)cc2)cc1`, the activity change, negative = inhibition is -35.1% (active). The value for `Cc1cccc(NC(=O)Cn2c(=O)n(CCC(C)C)c(=O)c3cccnc32)c1` was 38.2%; that for `Cc1ccc(NC(=O)Nc2ccccc2)c(Br)c1` was -35.1% (active).

For `Cc1cccc(N(C)C(=O)CS(=O)(=O)c2cccc3nsnc23)c1`, the activity change, negative = inhibition is 9.37%. Then `COc1ccc(C(CNC(=O)COc2ccc([N+](=O)[O-])cc2)N2CCCCC2)cc1` (stereo not drawn), with 6.98%; and `O=C(Nc1ccc(Br)cc1)c1ccc(Br)c(S(=O)(=O)NCc2ccccc2)c1`, with -21.6%; and `Cc1ccc(Cn2c(=O)n(-c3ccc(C)cc3)c(=O)c3c2c2cc(C)ccc2n3C)cc1`, with -3.86%.

The record behind these values is PubChem BioAssay AID504652 (National Center for Advancing Translational Sciences (NCATS), 2011).
